EPAC1 antagonist: EPAC1 (human) antagonism; EPAC1 GEF assay, Rap1b-BODIPY-GDP exchange fluorescence; Potency, µM (top dose mostly 115 µM), inactives show at the top dose activity change, negative = inhibition, hits mostly inhibitors; 0.14% of 360,000 active; AID 720709;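 note: plate controls were vehicle for no effect and positive control for full effect; nearly all actives have a fitted effect of over 50% in size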
Target sequence (O95398 whole entry, looked up): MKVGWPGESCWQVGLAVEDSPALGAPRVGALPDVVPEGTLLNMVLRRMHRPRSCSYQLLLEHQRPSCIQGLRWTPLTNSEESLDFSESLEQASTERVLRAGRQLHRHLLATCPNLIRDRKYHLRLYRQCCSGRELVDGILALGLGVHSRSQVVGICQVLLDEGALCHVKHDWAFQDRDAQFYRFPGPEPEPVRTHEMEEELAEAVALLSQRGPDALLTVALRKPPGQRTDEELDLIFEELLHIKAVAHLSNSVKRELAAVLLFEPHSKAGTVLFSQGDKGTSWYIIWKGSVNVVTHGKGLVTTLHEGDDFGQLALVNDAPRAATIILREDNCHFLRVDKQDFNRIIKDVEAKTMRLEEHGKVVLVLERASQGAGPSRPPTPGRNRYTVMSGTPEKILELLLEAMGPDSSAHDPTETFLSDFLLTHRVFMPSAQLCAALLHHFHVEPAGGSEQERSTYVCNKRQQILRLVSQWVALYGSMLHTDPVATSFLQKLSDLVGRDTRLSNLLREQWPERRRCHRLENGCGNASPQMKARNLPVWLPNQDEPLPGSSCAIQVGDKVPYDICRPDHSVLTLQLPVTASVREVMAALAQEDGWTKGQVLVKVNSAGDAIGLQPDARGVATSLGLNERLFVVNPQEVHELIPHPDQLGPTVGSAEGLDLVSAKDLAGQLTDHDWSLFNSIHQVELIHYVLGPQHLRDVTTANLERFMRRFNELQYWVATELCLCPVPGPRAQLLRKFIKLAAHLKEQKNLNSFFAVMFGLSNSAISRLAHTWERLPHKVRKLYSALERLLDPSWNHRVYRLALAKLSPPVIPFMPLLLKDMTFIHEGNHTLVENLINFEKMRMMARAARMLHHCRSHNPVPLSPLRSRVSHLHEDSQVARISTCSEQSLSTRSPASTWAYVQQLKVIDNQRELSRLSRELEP
EPAC1 agonist: agonists of human EPAC1; O95398; Potency, µM (top dose mostly 154 µM), without a hit: at the top dose activation, most hits filed as activators; EPAC1 agonist qHTS, biochemical assay; response scale: 100% = response to 6.5 mM cAMP; 0.073% of 360,000 active; note: nearly all actives have a fitted effect of over 60% in size
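Fluorescent GDP-exchange assay: 100 nM EPAC1 with 250 nM Rap1B preloaded with BODIPY-GDP and 50 uM GDP; compounds tested as concentration series, 5 min at room temperature, then read every 5 min for 30 min (ex 480/em 540 nm); normalized to 6.5 mM cAMP.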
USP1 inh: blocks the human USP1/UAF1 deubiquitinase complex | recombinant USP1/UAF1, Ub-Rhodamine cleavage fluorescence | Potency, µM (doses to about 57.1 µM), inactives show at the highest dose activity change, negative = inhibition, usual class: inhibitors | 0.23% of 390,000 active | AID 743255; note: % is set by controls: 0 for no effect and ±100 for the full control effect; nearly all actives have a fitted effect of over 60% in size
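High-throughput fluorogenic screen: 1nM USP1/UAF1 complex, Ub-Rho substrate 150nM final, 50mM HEPES pH 7.8 with 0.5mM EDTA, 0.1 mg/ml BSA, 1mM TCEP and 0.01% Tween-20.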
EPAC2 antagonist: EPAC2 (human) antagonism; 0.18% of 360,000 active; EPAC2 GEF exchange of Rap1B-BODIPY-GDP, fluorescence; Potency, µM (top dose mostly 114 µM), for inactives: at the highest dose activity, negative = inhibition, hits mostly inhibitors; Q8WZA2; note: % is set by controls: 0 for no effect and ±100 for the full control effect; nearly all actives have a fitted effect of over 45% in size
EPAC2 ag: activates human EPAC2 exchange factor; Q8WZA2; EPAC2 activation, biochemical qHTS; response scale: 100% = 6.5 mM cAMP response; Potency, µM (doses to about 154 µM), for inactives: at the highest dose activation, most hits filed as activators; 0.079% of 360,000 active; note: nearly all actives have a fitted effect of over 50% in size
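Exchange assay: 100 nM EPAC2 with 250 nM Rap1B-BODIPY-GDP and 50 uM GDP. Fluorescence (ex 480/em 540 nm) read every 5 min for 30 min at room temperature. Data normalized to 6.5 mM cAMP as agonist control.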
Active calls of the source: *; ? = inconclusive; / = no result shown; [ ] = remark or other dose. Sampled rows, rich in hits. Any-hit rate of the full collection: about 0.49%. Calls come from the whole dose curve; as a rule, active = well fitted curve in the direction sought with a large enough effect; inconclusive = small, poorly fitted or top-dose-only effect, or another doubt; inactive = no such curve, though single readings can be large; an effect the other way counts as inactive or inconclusive. Potency is the fitted concentration of half-maximal effect.

SMILES	EPAC1 antagonist	EPAC1 agonist	USP1 inh	EPAC2 antagonist	EPAC2 ag
O=C(CSc1n[nH]c(-c2ccccc2)n1)c1ccc(O)c(O)c1	35µM*	-1%	-3%	1%	10%
CCN(CC)C(=O)Cn1c(C)c(/C=C/c2cc[n+](C)cc2)c2ccccc21	5%	18%	25µM*	27%	?
CCc1ccccc1NC(=O)Cn1nc(-c2cc(C)ccc2C)c2c(c1=O)CCCC2	/	/	-11%	/	/
Cc1ccc(-c2nn(-c3ccccc3)cc2C=C2SC(=S)N(CCS(=O)(=O)O)C2=O)cc1	7.9µM*	-12%	/	45µM*	1%
COc1ccccc1-c1cc(NC=O)c2ncc(-c3cccc(C(F)(F)F)c3)n2c1	-8%	4%	/	-22%	-3%
COc1cc(/C=N/NC(=O)C(Cc2c[nH]c3ccccc23)NC(=O)OCC(C)C)cc([N+](=O)[O-])c1O (stereo not drawn)	-14%	-13%	-22%	1%	-9%
N#CC(C(=O)NCc1ccco1)c1nc2ccccc2nc1N1CCOCC1 (stereo not drawn)	79µM*	-33%	-4%	?	16%
CC(C)CCn1c(Oc2ccccc2Cl)nc2c1c(=O)n(C)c(=O)n2C	-12%	1%	-14%	32µM*	0%
O=C(O)c1cccc(N2C(=O)c3cccc4c(Cl)ccc(c34)C2=O)c1	-14%	2%	-9%	-32%	1%
O=C(C1=NN(c2ccccc2)C2C(=O)N(c3cccc(Cl)c3)C(=O)C12)c1ccccc1 (stereo not drawn)	50µM*	-82%	?	32%	10%
CC1=C(C(=O)Nc2ccc(C)cc2C)C(c2sccc2C)n2ncnc2N1 (stereo not drawn)	/	/	-12%	/	/
CCC1=NN2C(=N)/C(=C\c3ccc(SCc4ccco4)o3)C(=O)N=C2S1	?	3%	-9%	-3%	-2%
CC(=O)c1cccc(Nc2nc(-c3ccccc3)nc3ccccc23)c1	-6%	-5%	-13%	2%	1%
COC(=O)c1ccc(NC(=O)CC2C(=O)N(c3cccc(OC)c3)C(=O)N2C(C)C)cc1 (stereo not drawn)	/	/	-13%	/	/
CC1CCC2=NN(C(=O)c3ccco3)C(O)(C(F)(F)F)C2C1 (stereo not drawn)	-10%	-4%	-1%	50µM*	-3%
CCN1C(=O)/C(=C/c2ccc(OCc3ccc(C(=O)O)cc3)c(Cl)c2)NC1=S	89µM*	4%	-27%	26%	11%
CCCCNC1=CC(=O)C(NCCCC)=CC1=O	4%	-11%	-14%	6%	5%
CCOC(=O)Nc1cc2c(c(N)n1)N=C(c1ccccc1)CN2	89µM*	10%	?	12%	2%
CCCn1nc([N+](=O)[O-])c(C(C#N)c2nc3ccccc3o2)c(Cl)c1=O (stereo not drawn)	-17%	-10%	-25%	56µM*	-28%
CC(C)CSC1=NSC2=NC(=O)/C(=C\c3cccs3)C(=N)N12	-4%	-9%	-11%	-8%	2%
COC(=O)c1cn(C(=O)c2ccccc2Cl)c2ccccc12	13%	7%	-8%	28µM*	14%
O=c1cc(CSc2nc3ccccc3c(=O)[nH]2)c2ccc(O)cc2o1	50µM*	-23%	-14%	-16%	5%
O=C(Nc1cc(C(=O)Nc2ccccc2C(=O)O)cc(C(=O)Nc2ccccc2C(=O)O)c1)c1ccccc1	10µM*	3%	?	-12%	12%
Cc1ccc(-n2ncc3c(NNC(=O)c4ccco4)ncnc32)c(C)c1	-14%	1%	?	8%	-5%
Cc1c(CCC(=O)O)c(=O)oc2cc3occ(-c4ccc(Cl)cc4)c3cc12	-8%	8%	?	-27%	1%
SMILES	EPAC1 antagonist	EPAC1 agonist	USP1 inh	EPAC2 antagonist	EPAC2 ag
CCNC(=S)Nc1ccc(N2CCCCC2)cc1	7%	7%	-9%	4%	4%
O=C(O)CN1C(=O)/C(=C\c2ccccc2OCc2ccc(Cl)cc2Cl)SC1=S	?	5%	?	?	-1%
CCOC(=O)C1CCCN(c2nc3ccccc3nc2C(C#N)C(=O)OC(C)C)C1 (stereo not drawn)	89µM*	-54%	-2%	-29%	-2%
N#C/C(=C/C1=C(N2CCOCC2)C(=C/c2cccc([N+](=O)[O-])c2)/CC1)C(=O)Nc1ccccc1F	1%	-2%	-9%	79µM*	-7%
COc1cc(OC)c(N(C)C(=O)c2cc3c(s2)-c2ccccc2OC3)cc1Cl	/	/	-20%	/	/
COc1ccccc1C(=O)Oc1ccc2c(c1)O/C(=C\c1ccncc1)C2=O	24%	100µM*	?	6%	7%
S=c1[nH]nc(-c2cc(-c3ccccc3)n[nH]2)n1/N=C/c1ccc(Cl)cc1	7%	1%	-8%	1%	-10%
CCOC(=O)N1CCc2c(sc(NCc3sccc3C)c2C(=O)Nc2ccc(OC)cc2OC)C1	/	/	-23%	/	/
COC(CNC(=O)c1ccc2c3c(onc13)-c1ccccc1C2=O)OC	?	56µM*	18µM*	?	50µM*
O=C(c1cnc(N2CCCCC2)c2ccccc12)N1CCN(c2ccccc2F)CC1	/	/	-24%	/	/
CN1/C(=C\C=C(/C#N)C(=O)Nc2ccccc2F)C(C)(C)c2ccccc21	16%	?	-15%	50%	100µM*
COc1cc(Cl)c(C)cc1NC(=O)CSc1cc(Cl)ccc1Cl	25µM*	7%	-21%	15%	-5%
CN(C)c1nc(OCCNC(=O)Nc2ccccc2)nc(N(C)C)n1	9%	-6%	-22%	0%	10µM*
CC(=O)/C(N=Nc1ccc(SC(F)F)cc1)=C(\C)O	1%	-4%	0%	-8%	-5%
O=C(Nc1ccc2nc(-c3ccco3)c(-c3ccco3)nc2c1)N1CCCCCC1	40µM*	-1%	32µM*	3%	1%
COCOCCn1cc(CN2CCS(=O)(=O)N(Cc3ccc(-c4ccc(F)cc4)cc3)C(CC(C)C)C2=O)nn1 (stereo not drawn)	-17%	-19%	-9%	13µM*	1%
O=c1c2ccccc2n2c(-c3ccc(Cl)cc3)nnc2n1CCc1ccccc1	/	/	-18%	/	/
COC(=O)c1c(C)cc(O)cc1O	-14%	-14%	-29%	-2%	4%
